Measurements taken from PubChem BioAssay AID1903 (Southern Research Specialized Biocontainment Screening …, 2009).
Among all 310,000 compounds or so, about 1,200 (0.39%) were called active. The rule behind the calls is not given here. A selection follows. Results with a measured potency or affinity are listed apart.

What follows are compounds tested against Large T antigen (Simian virus 40) (UniProt P03070) (assay: SV40 large T antigen inhibitors, biochemical (AID 1903)). Details: SV40 large T antigen ATPase/helicase inhibition assay; at 20 µM; hits give high values.
Large T antigen (Simian virus 40), sequence (P03070 whole entry, looked up): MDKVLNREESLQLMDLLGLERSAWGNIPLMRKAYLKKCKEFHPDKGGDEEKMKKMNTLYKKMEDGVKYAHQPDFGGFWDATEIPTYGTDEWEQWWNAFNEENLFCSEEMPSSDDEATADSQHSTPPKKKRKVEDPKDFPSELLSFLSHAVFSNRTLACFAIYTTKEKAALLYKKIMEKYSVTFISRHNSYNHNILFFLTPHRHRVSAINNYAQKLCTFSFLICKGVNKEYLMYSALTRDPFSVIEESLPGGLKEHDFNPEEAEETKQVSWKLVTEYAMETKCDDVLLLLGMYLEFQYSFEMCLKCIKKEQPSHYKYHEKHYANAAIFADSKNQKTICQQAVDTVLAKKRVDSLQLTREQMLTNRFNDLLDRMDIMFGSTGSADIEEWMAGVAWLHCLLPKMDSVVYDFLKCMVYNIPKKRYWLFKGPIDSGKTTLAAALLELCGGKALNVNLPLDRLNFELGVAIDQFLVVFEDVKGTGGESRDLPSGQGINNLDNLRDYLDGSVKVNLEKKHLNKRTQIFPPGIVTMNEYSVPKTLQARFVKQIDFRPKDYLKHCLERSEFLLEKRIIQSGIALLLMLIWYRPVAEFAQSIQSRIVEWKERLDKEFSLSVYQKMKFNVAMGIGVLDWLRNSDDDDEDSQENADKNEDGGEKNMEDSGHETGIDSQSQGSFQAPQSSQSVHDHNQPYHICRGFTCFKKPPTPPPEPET

inhibition, inactive:
CN(C)/C=C/C(=O)c1ccc(S(=O)c2ccccc2)cc1 (configuration not stated) 12.1%, Cc1cc(/C=C2/NC(=O)NC2=O)c(C)n1-c1ccncc1 6.66%, Cc1cc(/C=C2\NC(=S)NC2=O)c(C)n1-c1cccnc1 4.58%, Cc1cc(/C=C2/NC(=S)NC2=O)c(C)n1-c1cccnc1 5.09%, Cc1cc(/C=N\O)c(C)n1-c1ccncc1 7.77%, COc1ccc2c(c1)CC/C(=C\c1ccc(OC)c(Cn3nc(C)cc3C)c1)C2=O 10.2%, CCCc1nc(-c2ccccc2)c(-c2ccc(OC)c(OC)c2)c(=O)[nH]1 3.66%, O=C(CSc1nnc(CNC(=O)c2cccs2)o1)NC1CCCC1 0.7%, Cc1ccc(C(=O)Cn2nnc(-c3ccccc3)n2)cc1 0.94%, O=C(CCS(=O)(=O)c1cccs1)Nc1ccc(C(=O)NC2CCN(Cc3ccccc3)CC2)cc1 16.1%, O=C(CSCc1c(Cl)cccc1Cl)Nc1ccccc1C(=O)N1CCOCC1 6.94%, CCOC(=O)c1sc(N)c(C(=O)Nc2ccccc2OC)c1C 25.6%, Cc1ccccc1-n1nnnc1SCC(=O)Nc1ccc(S(=O)(=O)N2CCCC2)cc1 -7.07%, Nc1ccc(-c2nc3ccc([N+](=O)[O-])cc3[nH]2)cc1 1.62%, COc1ccc2nc(-c3ccc(N)cc3)[nH]c2c1 25.1%, CC1CCN(C(=O)COC(=O)CSc2ccc(C(N)=O)cc2[N+](=O)[O-])CC1 18.6%, O=C1CCCN1CCCNC(=S)Nc1ccccc1 14.1%, O=C1CCCN1CCNC(=S)Nc1ccccc1 1.29%, COCCOC(=O)C1=C(C)NC(=O)NC1c1ccco1 (configuration not stated) 13%, O=C(Nc1ccc(F)cc1)C(=O)C1C(=O)Nc2ccccc21 (configuration not stated) 16.2%, Cc1ccc(NC(=O)C(=O)C2C(=O)Nc3ccccc32)cc1 (configuration not stated) 6.13%, COc1ccc(CC(=O)NCC(=O)N/N=C/c2sccc2C)cc1 26.5%, Cc1ccc(S(=O)(=O)N2CCN(CC(=O)N/N=C\c3ccc(Cl)c([N+](=O)[O-])c3)CC2)cc1 19.6%, O=S(=O)(c1ccc(NC(=S)N/N=C/c2ccc(N3CCOCC3)cc2)cc1)N1CCOCC1 22.6%, N#Cc1ccc(/C=N/NC(=S)Nc2ccc(S(=O)(=O)N3CCOCC3)cc2)cc1 15.2%, Cc1ccc(S(=O)(=O)N2CCN(CC(=O)N/N=C\c3ccncc3)CC2)cc1 22%, CCCCN(C(=O)NC(=O)Nc1ccccc1C)S(C)(=O)=O 12%, COc1ccc(N2C(=O)CSC2c2cccc(F)c2)cc1 (configuration not stated) 9.83%, CC1CC(C)(C)NC(=S)N1CCCC(=O)N1CCN(c2ccc(F)cc2)CC1 (configuration not stated) 7.98%, CCOc1cc2c(cc1OCC)C(c1ccccc1OC)OC(=O)C2 (configuration not stated) 2.26%, COc1cc(/C=N\Nc2nc3ccccc3[nH]2)cc(OC)c1OC 22.4%, COc1ccc(/C=N/Nc2nc3ccccc3o2)cc1O 28.6%, COc1ccc(/C=N/Nc2nc3ccccc3[nH]2)cc1OC 26.4%, COc1cc(/C=N\Nc2nc3ccccc3o2)cc(OC)c1OC 12.1%, C(=N\Nc1nc2ccccc2[nH]1)/c1ccccc1 24.9%, Cc1ccc(/C=N/Nc2nc3ccccc3[nH]2)s1 18.3%, COc1ccc(-c2noc(N3CCC(C(=O)NCCCN4CCCCC4)CC3)n2)cc1 11.4%, C/C(=N\NC(=O)c1c(Cl)c(C)nn1C)c1cccc(NC(=O)c2cccc(F)c2)c1 27.2%, O=C(Cc1ccccc1)NCC(=O)N/N=C/c1cccnc1 12.9%, O=C1Nc2ccc(S(=O)(=O)N3CCOCC3)c3cccc1c23 3.61%, CCOC(=O)C1=C(C)NC(=O)C(C(N)=O)C12CCCCC2 (configuration not stated) 4.24%, CN(CCc1ccccn1)C(=O)CCC1CCCN(C(=O)CN2CCCCCC2)C1 (configuration not stated) 16.4%, Cc1cccc(Nc2nc3c(S(=O)(=O)c4ccccc4)nnn3c3ccccc23)c1 8.95%, CCCN1C(=O)/C(=N\OCC(=O)NC23CC4CC(CC(C4)C2)C3)c2ccccc21 19.7%, COc1ccc(C2CC(=O)c3cnc(N4CCc5ccccc54)nc3C2)cc1OC (configuration not stated) 6.12%, CCOC(=O)C(CC)n1nc(C)n2c(cc3sccc32)c1=O (configuration not stated) 9.17%, Cc1cc(N)ccc1N1CCCC1 11.3%, Cc1cc(N)ccc1-n1c(C)ccc1C 15.8%, Cc1ccc(CNC(C)(C)CO)cc1 1.14%, Cc1nc(-c2ccccc2O)n(S(=O)(=O)N(C)C)n1 12.3%, CCN(CC(=O)Nc1ccc(NC(C)=O)cc1)C(=O)c1ccc(NC2CC2)c([N+](=O)[O-])c1 9.29%, CCN(C(=O)c1ccc(Cl)c([N+](=O)[O-])c1)c1ccccc1 4.72%, COCCNC(=O)C(=O)c1cc(C)n(-c2ccc([N+](=O)[O-])cc2)c1C 3.94%, CCN1C(=O)c2ccccc2Sc2ccc(C(=O)NCCCN3CCCCC3)cc21 10.1%, CCc1nnc(NC(=O)COc2ccc(N(C)S(=O)(=O)c3ccc(C)cc3)cc2)s1 4.23%, C=CCOc1cccc(CNc2cccc(C(=O)O)c2)c1 15.2%, C=CCOc1cccc(CNCc2ccncc2)c1 8.06%, Oc1ccc(NCc2cccc(OCc3ccc(F)cc3)c2)cc1 29.3%, C=CCOc1ccc(CNc2ccc(NC(=O)CCC)cc2)cc1OCC 18.3%, C=CCOc1ccc(CNc2ccc3[nH]c(=O)[nH]c3c2)cc1OC 13.7%, Fc1ccc(CNc2ccc(CNc3ncn[nH]3)cc2)cc1 19.6%, CNC(=O)COc1coc(CN2CCN(c3ccc(OC)cc3)CC2)cc1=O 21.7%, COc1ccc(-n2ccnc2SCC(=O)Nc2ccccc2)cc1 15%, CC(=O)c1ccc(N2CCN(C(=O)Cc3cccs3)CC2)cc1 1.64%, Cc1ccc2nc(C)c(C)nc2c1N 17.3%, Cc1ccc2cccnc2c1N 5.53%, Cc1cccc(-c2nnc(NC(=O)c3ccco3)s2)c1 8.94%, CN(c1ccc(F)cc1)S(=O)(=O)c1ccc2[nH]cc(C(=O)O)c(=O)c2c1 5.14%, COc1cccc(C(=O)Nc2c3c(nn2-c2ccc([N+](=O)[O-])cc2)CS(=O)(=O)C3)c1 3.72%, CCN(CC)C(=O)CSc1nc2ccc(NC(=O)CSc3nnc(N)s3)cc2s1 5.67%, CCN(CC)S(=O)(=O)c1cccc(NC(=O)CSc2nnc(N)s2)c1 2.59%, Cc1cccc(OCC(=O)NNC(=O)CCc2ccccc2)c1 15.5%, Nc1ccc(S(=O)(=O)NNC(=O)C(=O)NNc2ccccn2)cc1 11.5%, Cn1c(=O)c2c(nc(N3CCOCC3)n2CCSc2ncccn2)n(C)c1=O 12.4%, COc1cccc(N=Cc2c(O)n(-c3cccc(C)n3)c(=O)c3ccccc23)c1 18%, COc1ccc(N=Cc2c(O)n(-c3cccc(C)n3)c(=O)c3ccccc23)c(OC)c1 13.7%, COc1cc(S(=O)(=O)Nc2ccc(C)cc2)ccc1N=Cc1c(C)[nH]n(-c2ccc(C)cc2)c1=O 2.78%, COc1ccccc1N=Cc1c(C)[nH]n(-c2ccc(C)cc2C)c1=O 27.4%, COc1cc(SC#N)ccc1N=Cc1c(C)[nH]n(-c2ccc(C)c(C)c2)c1=O 35.9%, COc1cc(SC#N)ccc1N=Cc1c(C)[nH]n(-c2ccc(Cl)cc2)c1=O 17.5%, CCON1C(=O)CN(C(=O)OC)C1c1ccc(Cl)cc1Cl (configuration not stated) 19.9%, Cc1ccccc1NC(=O)Cn1nnc2sc3c(c2c1=O)CC(C)(C)OC3 7.47%, O=C(Nc1ccc(S(=O)(=O)N2CCCCC2)cc1)C1CC(=O)N(Cc2ccccc2)C1 (configuration not stated) 16.5%, CSC1=NCCCN1C(=O)c1c(-c2ccccc2Cl)noc1C 10.2%, O=C(O)C1CCCC[C@H]1C(=O)Nc1ncc([N+](=O)[O-])s1 (some centres not stated) 3.81%, COc1ccc(CCNC(=S)Nc2ccc(C(C)C)cc2)cc1 13.7%, CC(/C=C1\SC(=S)N(CC(=O)O)C1=O)=C\c1ccccc1 19.5%, CC(=C\c1ccccc1)/C=C1/SC(=S)N(CCC(=O)O)C1=O 0.31%, Cc1ccc(-c2n[nH]c(=S)n2C)cc1 14.5%, Cc1ccc(S(=O)(=O)c2c(C)nn(-c3ccccc3)c2OC(=O)c2ccc(Br)o2)cc1 6.66%, O=C(Nc1nc2ccccc2n1Cc1ccccc1)c1ccco1 -0.22%, CCC/C(=N\NC(=O)CCC(=O)NCc1ccccc1)c1ccccc1 8.82%, CCCCC/C(=N\NC(=O)CCC(=O)NCc1ccccc1)c1ccccc1 -0.61%, Cc1ccc(-c2nc(CSCC(=O)NCCCN3CCOCC3)c(C)o2)cc1 26.4%, CN(C)c1ccc(C2OC(=O)C3(CCCC3)C(=O)C2(C)C)cc1 (configuration not stated) 1.45%, COc1cc(C(=O)OCCN2CCOCC2)ccc1O 25.1%, COc1cc(C(=O)OCCCN2CCOCC2)ccc1O 30.9%
